Sampled rows, rich in hits. Any-hit rate of the full collection: about 2.5%.
ULK1 primary = human ULK1 kinase inhibition, primary screen | O75385 | AlphaScreen Atg13 phosphorylation by ULK1, luminescence | inhibition, % at 5.96 µM | hit rate 1.9% among 30,000; in the data active = inhibition above about 43%;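 note: 0% = median of compound wells and 100% = no enzyme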
Target sequence (O75385 whole entry, looked up): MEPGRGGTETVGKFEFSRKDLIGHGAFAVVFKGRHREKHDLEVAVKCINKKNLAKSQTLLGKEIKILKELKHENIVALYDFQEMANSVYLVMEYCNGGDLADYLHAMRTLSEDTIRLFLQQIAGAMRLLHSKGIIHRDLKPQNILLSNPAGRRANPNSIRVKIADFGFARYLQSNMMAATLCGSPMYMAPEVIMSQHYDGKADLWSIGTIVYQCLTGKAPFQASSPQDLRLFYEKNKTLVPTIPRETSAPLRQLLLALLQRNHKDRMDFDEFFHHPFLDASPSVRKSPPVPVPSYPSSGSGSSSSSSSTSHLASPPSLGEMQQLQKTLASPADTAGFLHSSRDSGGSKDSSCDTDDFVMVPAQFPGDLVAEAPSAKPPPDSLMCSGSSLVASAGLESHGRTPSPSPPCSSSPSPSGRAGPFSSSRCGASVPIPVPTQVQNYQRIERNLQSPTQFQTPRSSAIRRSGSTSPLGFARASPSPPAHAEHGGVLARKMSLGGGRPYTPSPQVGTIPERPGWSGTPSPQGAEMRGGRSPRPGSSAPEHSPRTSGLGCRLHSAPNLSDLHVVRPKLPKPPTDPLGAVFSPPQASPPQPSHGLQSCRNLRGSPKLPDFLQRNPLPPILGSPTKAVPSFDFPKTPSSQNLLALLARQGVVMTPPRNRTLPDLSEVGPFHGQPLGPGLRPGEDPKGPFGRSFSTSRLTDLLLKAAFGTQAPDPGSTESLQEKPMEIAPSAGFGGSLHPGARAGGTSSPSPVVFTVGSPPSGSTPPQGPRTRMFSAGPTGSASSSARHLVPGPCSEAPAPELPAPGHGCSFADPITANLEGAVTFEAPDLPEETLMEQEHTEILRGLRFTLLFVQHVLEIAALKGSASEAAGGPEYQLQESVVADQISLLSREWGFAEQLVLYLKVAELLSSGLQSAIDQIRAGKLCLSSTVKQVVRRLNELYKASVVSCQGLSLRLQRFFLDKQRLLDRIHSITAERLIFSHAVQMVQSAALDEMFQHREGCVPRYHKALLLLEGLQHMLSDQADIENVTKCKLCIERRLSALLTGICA
ASK1 primary = inhibitors of human ASK1 kinase; AlphaScreen MKK6 phosphorylation by ASK1, luminescence; inhibition, % at 7.44 µM; Q99683; hit rate 0.99% among 22,000; in the data active = inhibition above about 35%;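 note: 0% = median of compound wells and 100% = no enzyme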
TruHits interf = counter-screen for ASK1 inhibitors: AlphaScreen optical interference; shares compounds with ASK1 primary; AlphaScreen TruHits beads, signal interference counterscreen; IC50, µM; hit rate 20% among 220; AID 1159604;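 active = IC50 of 10 µM or lower in the counterscreen; inactive = IC50 above 10 µM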;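 note: loss of AlphaScreen light from TruHits beads alone with no ASK1 enzyme present; potency of signal reduction so a low IC50 flags an assay artifact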
* = called active by the depositor; i = inactive; / = not tested or not shown; ! = a repeat was not active.

SMILES	ULK1 primary	ASK1 primary	TruHits interf
O=C(NCCCN1CCCC1=O)c1csc(Nc2ccc3ncccc3c2)n1	11.4	3.0	/
CCn1c(=S)[nH]c2sc3c(c2c1=O)CCN(C)C3	6.0	/	/
CC(C)n1cnc2c(NCc3cccc(C(F)(F)F)c3)nc(Nc3ccc4ncccc4c3)nc21	-31.9	5.2	/
Cc1cc(-n2c(C)nc3ncccc3c2=O)ccc1NC(=O)c1ccc(F)cc1	2.4	/	/
COc1ccc(-c2ncc(C)c(Nc3ccc(N4CCOCC4)cc3)n2)cc1	4.2	9.1	/
CCN(CC)C(=O)C1CCCN(c2cc(NC3CCN(Cc4ccccc4)CC3)ncn2)C1 (configuration not stated)	2.8	-4.6	/
CCCNc1nc(Nc2ccc(N3CCOCC3)cc2)nc2c1ncn2C1CCCCC1	17.4	50.8*	>20.1
COc1cc(Nc2cc(-c3ccc(N4CCOCC4)nc3)nc(N)n2)cc(OC)c1OC	1.1	6.3	/
CNC(=O)c1cc(F)ccc1Nc1cc(Nc2ccc(NC(C)=O)cc2)ncc1C(F)(F)F	79.1*	3.1	/
CC(=O)c1cccc(-c2nc(C(=O)NC3CC3)cs2)c1	3.6	-8.9	/
CC(C)(C)C(=O)Nc1nnc(COc2ccccc2)s1	3.1	/	/
Cc1noc(C)c1-c1nc(Nc2ccccc2)c2ncn(Cc3ccc(C(F)(F)F)cc3)c2n1	-11.1	-12.8	/
CN(C)CCNC(=O)c1ccc2c(c1)CC(c1nc3ncc(-c4ccnc(N)n4)cc3[nH]1)CO2 (configuration not stated)	6.3	11.1	/
COc1ccc(-c2nc(NC3CCN(Cc4ccccc4)CC3)c3ncn(Cc4ccc(C(F)(F)F)cc4)c3n2)cn1	-44.8	15.4	/
COc1ccc(C(=O)/C(Br)=C\C(=O)O)cc1	-10.1	/	/
Cc1ccc(-c2cccc3cnc(Nc4cccc(C(=O)N5CCOCC5)c4)nc23)cn1	63.9*	6.1	/
c1ccc(CN2CCC(Nc3nc(N4CCN(Cc5ccc6c(c5)OCO6)CC4)nc4c3ncn4C3CCCCC3)CC2)cc1	9.4	35.5*	8.66*
COc1ccc(CN2CCN(C3CCC(C)CC3)CC2)cc1 (configuration not stated)	-13.6	/	/
CC(C)N(CCNC(=O)c1cnc(N2CCCC2CO)s1)C(C)C (configuration not stated)	11.0	-5.6	/
CC(C)NC(=O)c1cccc(NC(=O)Nc2ccc(-c3ccnc4[nH]ccc34)cc2)c1	23.8	38.6*	>19.2
COc1cc2nc(NCCN3CCOCC3)nc(NCc3cccc(C(F)(F)F)c3)c2cc1OC	-7.2	-4.4	/
CN1CCN(C(=O)c2ccc(-c3cccc(C(=O)NCc4cccnc4)n3)cc2)CC1	9.3	6.0	/
Nc1nc(Nc2ccc(N3CCOCC3)cc2)cc(Nc2ccc3c(c2)OCO3)n1	15.8	37.3*	>16.8
COc1cc2nc(Nc3ccc(N4CCOCC4)cc3)nc(Nc3ccccc3)c2cc1OC	-11.3	56.2*	8.51*
FC(F)(F)c1ccc(Nc2nc(NC3CCN(Cc4ccccc4)CC3)c3ncn(C4CCCCC4)c3n2)cc1	2.8	11.0	/
SMILES	ULK1 primary	ASK1 primary	TruHits interf
CN1CCN(C(=O)c2ccc(Nc3nccc(-c4ccccc4)n3)cc2)CC1	-0.7	22.5	/
O=C(Nc1ccc(N2CCOCC2)cc1)C1CCN(c2ccc(Nc3ccc(C(F)(F)F)cc3)nn2)CC1	24.5	15.8	/
Cc1cc(NC2CC2)nc(-c2c(C)noc2C)n1	-0.1	-3.9	/
CCC(=N)c1ccc(OC)c2cccc(NC)c12	64.4*	/	/
CN1CCN(c2ccc(-c3cc(NCCc4ccc(O)cc4)ncn3)cc2)CC1	-0.4	15.7	/
O=C(C1CCC(Nc2nccc(-c3ccc4nc(C5CC5)[nH]c(=O)c4c3)n2)CC1)N1CCCC1 (configuration not stated)	23.2	-5.7	/
COc1cc(Nc2cc(C)nc(NCCN3CCOCC3)n2)cc(OC)c1OC	7.4	1.8	/
CC(C)n1cnc2c(Nc3ccc(N4CCOCC4)cc3)nc(Nc3ccc(-n4ccnc4)cc3)nc21	67.3*	36.0*	>19.1
Cc1cnc(-c2ccc(C(N)=O)cc2)nc1Nc1ccc(N2CCOCC2)cc1	29.6	36.2*	>20
CC(=O)c1nc(Nc2ccc(-n3cnc(C)n3)cc2)ncc1Cl	33.8	5.5	/
Cn1c(Nc2nc(Nc3ccc(N4CCOCC4)cc3)c3[nH]cnc3n2)nc2ccccc21	1.5	14.7	/
Cc1nc(Nc2ccccc2)cc(-c2cncc(-c3ccc(F)cc3)c2)n1	-1.5	/	/
CCCCC(CC)CCC(CC(C)C)OS(=O)(=O)O (configuration not stated)	94.6*	/	/
CN(C)c1cccc(Nc2ccc(-n3cc(CC(=O)Nc4ccc5c(c4)OCO5)c4ccccc43)nn2)c1	20.6	43.2*	>19
COc1ccc2c(c1)CC(C(=O)Nc1ccc(-c3cn[nH]c3)cc1OCCOCc1ccccc1)CO2 (configuration not stated)	17.3	42.9*	>19.2
COc1cc(S(N)(=O)=O)cc(C(=O)O)c1OC	-10.4	/	/
COc1cc2nc(Nc3ccc(N4CCOCC4)cc3)nc(NCc3cccc(C(F)(F)F)c3)c2cc1OC	-14.9	52.3*!	6.24*
COc1ccc(CCNC(=O)c2cccc(-c3c(C)noc3C)c2)cc1	1.1	-6.6	/
CC(=O)Nc1ccc(Nc2nc(Nc3ccc(N4CCOCC4)cc3)nc3c2ncn3C(C)C)cc1	16.4	23.2	/
FC(F)(F)c1ccc(Cn2cnc3c(Nc4ccc5c(c4)OCO5)nc(Nc4ccc(N5CCOCC5)cc4)nc32)cc1	3.1	62.1*	i
CNC(=O)c1ccccc1Nc1cc(Nc2ccc(N3CCOCC3)cc2F)ncc1C(F)(F)F	88.8*	-1.0	/
Nc1nc(NCCCN2CCCC2=O)cc(N2CCc3ccccc3C2)n1	13.7	-1.9	/
Cc1nc(C)n(-c2ccc(Nc3nccc(-c4cc(-n5cncn5)cc(-n5cncn5)c4)n3)cc2)n1	16.9	9.7	/
CC(=O)Nc1ccc(NC(=O)c2ccc3nc(N4CCN(c5ccccn5)CC4)sc3c2)cc1	6.4	2.5	/
O=C(Cc1cn(-c2ccc(Nc3nccc4ccccc34)nn2)c2ccccc12)Nc1ccc2c(c1)OCO2	9.5	45.5*	>21.6
SMILES	ULK1 primary	ASK1 primary	TruHits interf
CN(C)c1cccc(Nc2ccc(-n3cc(CC(=O)Nc4ccc(N5CCOCC5)cc4)c4ccccc43)nn2)c1	15.2	43.7*	>20.1
Nc1[nH]ncc1-c1ccc(NC(=O)C(N)c2ccc(Cl)cc2)cc1 (configuration not stated)	-6.3	13.8	/
CCNc1nc(Nc2ccc(N3CCOCC3)cc2)c2ncn(C(C)C)c2n1	34.0	8.4	/
COc1cc2nc(Nc3cccc(N(C)C)c3)nc(Nc3ccc(NC(C)=O)cc3)c2cc1OC	5.5	54.7*	8.66*
COc1cc2nc(NC3CCN(Cc4ccccc4)CC3)nc(Nc3cc(OC)c(OC)c(OC)c3)c2cc1OC	-7.5	17.0	/
FC(F)(F)c1ccc(Nc2nc(Nc3ccc(N4CCOCC4)cc3)c3ncn(-c4ccsc4)c3n2)cc1	-8.4	16.8	/
NC(=O)c1ccc(-c2cc(Nc3ccc(N4CCOCC4)cc3)ncn2)cc1	0.1	3.1	/
COc1cc2nc(NC3CCC(O)CC3)nc(Nc3ccc(N4CCOCC4)cc3)c2cc1OC (configuration not stated)	4.8	11.0	/
CC(=O)Nc1ccc(Nc2cc(Nc3ccc(N4CCOCC4)cc3)ncn2)cc1	-0.8	1.3	/
O=C(Nc1ccccc1)c1ccccc1Nc1ccnc(Nc2ccc(N3CCOCC3)cc2)c1	1.9	37.1*	>19.2
Oc1ccc(CCNc2nc(Nc3cnccn3)nc3c2ncn3C2CCCCC2)cc1	44.1*	-30.1	/
O=C(Nc1cc(-c2ccncc2)c[nH]c1=O)c1nc2ccccc2s1	26.0	-3.0	/

Bioassay records (PubChem)
